Test results taken from PubChem BioAssay (EPA / NIEHS).
Activity calls are given as the source filed them. The calls were made as follows: active = hit-call score of the fitted dose curve at least 0.9, where 1 is the maximum; inactive = score below 0.9.

Experiments:
[1] = read-out: Urokinase-type plasminogen activator receptor (uPAR), PLAUR (gene 5329); assay: BSK_4H_uPAR: BioMAP Diversity Plus: 4H Assay for Urokinase-type plasminogen activator receptor (uPAR) Biomarker Activity (AID 2283030); details: primary human endothelial cells (HUVEC); actives raise or lower the signal
In short: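 Endpoint derived via bidirectional curve fitting against DMSO baseline; readout was ELISA detection of uPAR on umbilical vein endothelial cells at 24 h post-treatment, with SRB-stained parallel cultures assessing cytotoxicity.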

[2] = read-out: Human Leukocyte Antigen - DR isotype (HLADR), HLA-DRA (gene 3122); assay: BSK_BE3C_HLADR: BioMAP Diversity Plus: BE3C Assay for Human Leukocyte Antigen - DR isotype (HLADR) Biomarker Activity (AID 2283032); details: primary human bronchial epithelial cells; actives raise or lower the signal
In short: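 BioMAP BE3C format: human bronchial epithelium, 24 h compound treatment, ELISA detection of HLA-DR, with bidirectional analysis relative to DMSO.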

[3] = read-out: Vascular cell adhesion molecule 1 (VCAM1), VCAM1 (gene 7412); assay: BSK_4H_VCAM1: BioMAP Diversity Plus: 4H Assay for Vascular cell adhesion molecule 1 (VCAM1) Biomarker Activity (AID 2283033); details: primary human endothelial cells (HUVEC); actives raise or lower the signal
In short: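 In this human endothelial (HUVEC) system, biomarker ELISA was run 24 h after compound addition, and total protein in parallel wells was assessed by SRB at 560 nm; DMSO served as negative control.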

[4] = read-out: Interferon-gamma inducible Protein 10 (IP10), CXCL10 (gene 3627); assay: BSK_BE3C_IP10: BioMAP Diversity Plus: BE3C Assay for Interferon-gamma inducible Protein 10 (IP10) Biomarker Activity (AID 2283034); details: primary human bronchial epithelial cells; actives raise or lower the signal
In short: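 BE3C cells (human bronchial epithelial, primary); 24 h exposure; ELISA for IP-10; DMSO-referenced bidirectional fit.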

[5] = read-out: Monokine induced gamma interferon (MIG), CXCL9 (gene 4283); assay: BSK_BE3C_MIG: BioMAP Diversity Plus: BE3C Assay for Monokine induced gamma interferon (MIG) Biomarker Activity (AID 2283035); details: primary human bronchial epithelial cells; actives raise or lower the signal
In short: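 Dose cells (human primary bronchial epithelial), incubate 24 h, quantify MIG by ELISA, then fit concentration–response in both directions relative to DMSO control.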

[6] = read-out: Transforming growth factor beta 1 (TGFb1), TGFB1 (gene 7040); assay: BSK_BE3C_TGFb1: BioMAP Diversity Plus: BE3C Assay for Transforming growth factor beta 1 (TGFb1) Biomarker Activity (AID 2283036); details: primary human bronchial epithelial cells; actives raise or lower the signal
In short: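 TGF-b1 measured via ELISA, 24 h after chemical dosing of human bronchial epithelial cells (BE3C). Overt cytotoxicity assessed in parallel by SRB (0.1%, TCA-fixed, 560 nm); analysis bidirectional relative to DMSO.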

[7] = read-out: Plasminogen activator inhibitor-1 (PAI1), SERPINE1 (gene 5054); assay: BSK_BE3C_PAI1: BioMAP Diversity Plus: BE3C Assay for Plasminogen activator inhibitor-1 (PAI1) Biomarker Activity (AID 2283037); details: primary human bronchial epithelial cells; actives raise or lower the signal
In short: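 In this multiplexed primary-cell system, bronchial epithelial cells receive test chemical and are sampled at 24 h. PAI-1 is read by ELISA, with DMSO serving as negative control for bidirectional fitting.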

[8] = read-out: Urokinase-type plasminogen activator receptor (uPAR), PLAUR (gene 5329); assay: BSK_BE3C_uPAR: BioMAP Diversity Plus: BE3C Assay for Urokinase-type plasminogen activator receptor (uPAR) Biomarker Activity (AID 2283039); details: primary human bronchial epithelial cells; actives raise or lower the signal
In short: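 Chemically treated human bronchial epithelial cells (lung primary) are assayed for uPAR by ELISA after 24 h, with data fitted in both directions using DMSO as negative control.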

[9] = read-out: Vascular endothelial growth factor receptor 2 (Homo sapiens) (UniProt P35968); assay: BSK_4H_VEGFRII: BioMAP Diversity Plus: 4H Assay for Vascular endothelial growth factor receptor 2 (VEGFR2) Biomarker Activity (AID 2283031); details: primary human endothelial cells (HUVEC); actives raise or lower the signal;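 as to AC50: cell-surface VEGFR2 protein level quantified by ELISA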
In short: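 In this multiplexed HUVEC system, biomarker ELISA was performed after 24 h chemical exposure. Parallel SRB staining (TCA fixation, 560 nm) tracked cytotoxicity; DMSO served as baseline.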

[10] = read-out: urokinase plasminogen activator (uPA), PLAU (gene 5328); assay: BSK_BE3C_uPA: BioMAP Diversity Plus: BE3C Assay for urokinase plasminogen activator (uPA) Biomarker Activity (AID 2283038); details: primary human bronchial epithelial cells; actives raise or lower the signal
In short: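 Using confluent primary human lung bronchial epithelial cultures, we dosed chemicals, waited 24 h, then ran a uPA ELISA, fitting bidirectionally against DMSO.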

Measured: AC50

CCCCSP(=O)(SCCCC)SCCCC
inactive: [1] | [3] | [4] | [5] | [6] | [7] | [8]
active: [2] 20 µM

CN(C)C(=O)Nc1cccc(C(F)(F)F)c1
inactive: [1] | [9] | [2] | [3] | [4] | [5] | [6] | [7] | [8]

Cc1cc(C2CC2)nc(Nc2ccccc2)n1
active: [2] 5.17 µM
inactive: [1] | [9] | [3] | [4] | [5] | [6] | [7] | [8]

CCOC(=O)COc1cc(-c2nn(C)c(OC(F)F)c2Cl)c(F)cc1Cl
inactive: [1] | [9] | [2] | [3] | [4] | [5] | [6] | [7] | [8]

CCOP(=S)(OCC)OC(Cl)C(Cl)(Cl)Cl (centres undefined)
inactive: [1] | [9] | [2] | [3] | [4] | [5] | [6] | [7] | [8]

C#CCC1=C(C)C(OC(=O)C2C(C=C(C)C)C2(C)C)CC1=O (centres undefined)
active: [4] 27.1 µM
inactive: [1] | [9] | [2] | [3] | [5] | [6] | [7] | [8]

CC(C1CC1)C(O)(Cn1cncn1)c1ccc(Cl)cc1 (centres undefined)
inactive: [1] | [9] | [2] | [3] | [4] | [5] | [6] | [7] | [8]

CSc1nc(NC(C)C)nc(NC(C)C)n1
inactive: [1] | [9] | [2] | [3] | [4] | [5] | [6] | [7] | [8]

CCOP(=S)(OCC)Oc1ccc2c(C)c(Cl)c(=O)oc2c1
inactive: [1] | [9] | [2] | [3] | [4] | [5] | [6] | [10] | [8]

N#CSCSC#N
active: [1] 5.82 µM | [3] 6.29 µM
inactive: [9] | [2] | [4] | [5] | [6] | [7] | [8]

CON=C(C(=O)OC)c1ccccc1CON=C(C)c1cccc(C(F)(F)F)c1
inactive: [1] | [9] | [2] | [3] | [5] | [6]
active: [4] 20 µM | [7] 8.79 µM | [8] 5.37 µM

COc1ccc(C(=CC(=O)N2CCOCC2)c2ccc(Cl)cc2)cc1OC
inactive: [1] | [9] | [2] | [3] | [4] | [5] | [6] | [7] | [8]

CCCOCC(=Nc1ccc(Cl)cc1C(F)(F)F)n1ccnc1
active: [1] 36.7 µM | [2] 25.7 µM | [3] 30.7 µM | [4] 32.3 µM | [5] 35.3 µM | [7] 30.9 µM | [10] 34.5 µM | [8] 32.8 µM

CC(C)N(C(=O)SCC(Cl)=C(Cl)Cl)C(C)C
active: [1] 31.4 µM | [9] 31.1 µM | [3] 33.1 µM
inactive: [2] | [4] | [5] | [6] | [7] | [8]

CCCSP(=O)(OCC)Oc1ccc(Br)cc1Cl (centres undefined)
active: [2] 32.1 µM | [3] 29.8 µM | [4] 29.1 µM
inactive: [1] | [9] | [5] | [6] | [7] | [8]

CC(C)[C@H](C(=O)O[C@H](C#N)c1cccc(Oc2ccccc2)c1)c1ccc(Cl)cc1
inactive: [1] | [9] | [2] | [4] | [5] | [6] | [7]
active: [3] 2.95 µM | [8] 5.23 µM

CC[C@H](C)[C@H]1O[C@]2(C=C[C@@H]1C)C[C@@H]1C[C@@H](C/C=C(\C)[C@@H](O[C@H]3C[C@H](OC)[C@@H](O[C@H]4C[C@H](OC)[C@@H](NC)[C@H](C)O4)[C@H](C)O3)[C@@H](C)/C=C/C=C3\CO[C@@H]4[C@H](O)C(C)=C[C@@H](C(=O)O1)[C@]34O)O2
active: [1] 1.73 µM | [2] 3.98 µM | [3] 8.45 µM | [4] 7.15 µM | [5] 8.8 µM | [6] 9.47 µM | [7] 6.98 µM | [8] 5.78 µM
inactive: [9]

COP(=O)(OC)C(O)C(Cl)(Cl)Cl (centres undefined)
active: [8] 5.49 µM
inactive: [1] | [9] | [2] | [3] | [4] | [5] | [6] | [7]

CCC(=O)Nc1ccc(Cl)c(Cl)c1
active: [4] 27.2 µM | [6] 3.97 µM
inactive: [1] | [9] | [2] | [3] | [5] | [7] | [8]
